This is an account of results in paper PMC11006913.

Positions count from the first letter of the chain named.

Common to all, as to assay: PBM; 200 nM protein, PBS
Holding throughout (details): dsDNA, one strand shown

For one assay, the target named is ALX1 (Homo sapiens, UniProt Q15699 118-204, L144R).
The target of assay [1] is ALX4 (Homo sapiens, UniProt Q9H161 200-286).
Assay [2] deals with T1, PAX4 (Homo sapiens, UniProt O43316 9-242).
T1 sequence: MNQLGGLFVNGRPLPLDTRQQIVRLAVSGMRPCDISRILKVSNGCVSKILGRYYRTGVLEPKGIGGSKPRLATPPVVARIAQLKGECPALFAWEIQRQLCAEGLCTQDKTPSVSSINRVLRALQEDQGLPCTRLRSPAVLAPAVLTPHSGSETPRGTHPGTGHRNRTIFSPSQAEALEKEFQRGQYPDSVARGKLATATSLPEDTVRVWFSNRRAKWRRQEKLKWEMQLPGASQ

Assay [3] concerns the target ALX4 (Homo sapiens, UniProt Q9H161 200-286, Q225E).
Assay [4] has as its target T2, PAX4 (Homo sapiens, UniProt O43316 9-242, R200Q).
T2 sequence: T1 sequence with R192Q

In assay [5] the target is T3, PAX4 (Homo sapiens, UniProt O43316 9-242, F177V).
T3 sequence: T1 sequence with F169V

In assay [6] the target is T4, PAX4 (Homo sapiens, UniProt O43316 9-242, F177Y).
T4 sequence: T1 sequence with F169Y

In assay [7] the target is T5, PAX4 (Homo sapiens, UniProt O43316 9-242, R227W).
T5 sequence: T1 sequence with R219W

For assay [8], the target named is CRX (Homo sapiens, UniProt O43186 26-111).
Assay [9] concerns the target CRX (Homo sapiens, UniProt O43186 26-111, E42D).
Assay [10] concerns the target CRX (Homo sapiens, UniProt O43186 26-111, R41L).
Assay [11] addresses MSX2 (Homo sapiens, UniProt P35548 130-214, R199I).
Assay [12] deals with MSX2 (Homo sapiens, UniProt P35548 130-214).
The target in assay [13] is MSX2 (Homo sapiens, UniProt P35548 130-214, F161Y).
The target of assay [14] is ALX3 (Homo sapiens, UniProt O95076 139-225, N203Q).
Assay [15] deals with ALX3 (Homo sapiens, UniProt O95076 139-225, L168V).
Assay [16] deals with ALX3 (Homo sapiens, UniProt O95076 139-225, N203S).
Assay [17] addresses ALX3 (Homo sapiens, UniProt O95076 139-225).
Assay [18] concerns the target ALX3 (Homo sapiens, UniProt O95076 139-225, L168Q).
In another assay the target is PRRX1 (Homo sapiens, UniProt P54821 80-166).
Sequence of PRRX1 (P54821 80-166): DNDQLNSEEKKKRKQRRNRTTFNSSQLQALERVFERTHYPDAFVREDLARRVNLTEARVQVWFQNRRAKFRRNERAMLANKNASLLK

Sequence of MSX2 (Homo sapiens, UniProt P35548 130-214, R199I) (P35548 130-214 R199I): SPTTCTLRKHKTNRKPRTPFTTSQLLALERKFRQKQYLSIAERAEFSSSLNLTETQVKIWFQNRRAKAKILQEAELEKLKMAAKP
Sequence of MSX2 (Homo sapiens, UniProt P35548 130-214) (P35548 130-214): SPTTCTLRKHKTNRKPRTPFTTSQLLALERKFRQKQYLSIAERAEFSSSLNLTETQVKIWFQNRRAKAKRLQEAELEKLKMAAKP
Sequence of ALX4 (Homo sapiens, UniProt Q9H161 200-286) (Q9H161 200-286): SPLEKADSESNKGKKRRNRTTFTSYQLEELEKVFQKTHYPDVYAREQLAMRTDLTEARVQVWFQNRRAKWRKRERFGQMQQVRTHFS
Sequence of ALX1 (Q15699 118-204 L144R): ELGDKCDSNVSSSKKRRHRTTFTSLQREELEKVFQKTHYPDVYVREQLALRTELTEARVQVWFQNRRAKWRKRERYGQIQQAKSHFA
Sequence of MSX2 (Homo sapiens, UniProt P35548 130-214, F161Y) (P35548 130-214 F161Y): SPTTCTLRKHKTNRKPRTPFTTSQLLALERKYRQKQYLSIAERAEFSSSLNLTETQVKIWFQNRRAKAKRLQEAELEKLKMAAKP
Sequence of ALX3 (Homo sapiens, UniProt O95076 139-225, N203Q) (O95076 139-225 N203Q): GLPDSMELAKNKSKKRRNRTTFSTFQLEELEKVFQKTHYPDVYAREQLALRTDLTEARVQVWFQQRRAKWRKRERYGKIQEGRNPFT
Sequence of ALX4 (Homo sapiens, UniProt Q9H161 200-286, Q225E) (Q9H161 200-286 Q225E): as the sequence (Q9H161 200-286) above, with Q26E counted along it
Sequence of ALX3 (Homo sapiens, UniProt O95076 139-225, N203S) (O95076 139-225 N203S): as the sequence (O95076 139-225 N203Q) above, with Q65S counted along it
Sequence of ALX3 (Homo sapiens, UniProt O95076 139-225, L168V) (O95076 139-225 L168V): as the sequence (O95076 139-225 N203Q) above, with L30V, Q65N counted along it
Sequence of ALX3 (Homo sapiens, UniProt O95076 139-225, L168Q) (O95076 139-225 L168Q): as the sequence (O95076 139-225 N203Q) above, with L30Q, Q65N counted along it
Sequence of CRX (Homo sapiens, UniProt O43186 26-111) (O43186 26-111): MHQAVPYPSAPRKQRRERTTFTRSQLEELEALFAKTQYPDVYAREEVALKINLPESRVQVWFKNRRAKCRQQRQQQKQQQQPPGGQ
Sequence of ALX3 (Homo sapiens, UniProt O95076 139-225) (O95076 139-225): as the sequence (O95076 139-225 N203Q) above, with Q65N counted along it
Sequence of CRX (Homo sapiens, UniProt O43186 26-111, E42D) (O43186 26-111 E42D): as the sequence (O43186 26-111) above, with E17D counted along it
Sequence of CRX (Homo sapiens, UniProt O43186 26-111, R41L) (O43186 26-111 R41L): as the sequence (O43186 26-111) above, with R16L counted along it

Consider CGCAGGCG, for which, in the assay with ALX1, the binding signal is 6.71 upbm affinity estimate (log intensity, higher = more binding, comparable within an allelic series).

As for CGTCCCGC, the binding signal in the assay with ALX4 [1] was 8 upbm affinity estimate (log intensity, higher = more binding, comparable within an allelic series); with PAX4 [2], 9.17 upbm affinity estimate (log intensity, higher = more binding, comparable within an allelic series); with ALX4 [3], 8.06 upbm affinity estimate (log intensity, higher = more binding, comparable within an allelic series); with PAX4 [4] it was 9.15 upbm affinity estimate (log intensity, higher = more binding, comparable within an allelic series); with PAX4 [5] it was 9.15 upbm affinity estimate (log intensity, higher = more binding, comparable within an allelic series); in the assay with PAX4 [6], 9.19 upbm affinity estimate (log intensity, higher = more binding, comparable within an allelic series). The binding signal with PAX4 [7] was 9.22 upbm affinity estimate (log intensity, higher = more binding, comparable within an allelic series).

Turning to AATCATTA, the binding signal with CRX [8] was 10.5 upbm affinity estimate (log intensity, higher = more binding, comparable within an allelic series); in the assay with CRX [9], 10.3 upbm affinity estimate (log intensity, higher = more binding, comparable within an allelic series); with CRX [10] it was 9.82 upbm affinity estimate (log intensity, higher = more binding, comparable within an allelic series).

On to CGGGAGAG, for which, in the assay with ALX1, the binding signal was 6.21 upbm affinity estimate (log intensity, higher = more binding, comparable within an allelic series).

GCCGCCGC: the binding signal with MSX2 [11] was 9.4 upbm affinity estimate (log intensity, higher = more binding, comparable within an allelic series); with MSX2 [12] it was 9.37 upbm affinity estimate (log intensity, higher = more binding, comparable within an allelic series); with MSX2 [13], 9.42 upbm affinity estimate (log intensity, higher = more binding, comparable within an allelic series).

In the case of ATTAATCG, the binding signal with PAX4 [2] is 12.2 upbm affinity estimate (log intensity, higher = more binding, comparable within an allelic series); with PAX4 [4], 12 upbm affinity estimate (log intensity, higher = more binding, comparable within an allelic series); with PAX4 [5], 10.5 upbm affinity estimate (log intensity, higher = more binding, comparable within an allelic series); in the assay with PAX4 [6] it was 11.1 upbm affinity estimate (log intensity, higher = more binding, comparable within an allelic series); in the assay with PAX4 [7], 10.7 upbm affinity estimate (log intensity, higher = more binding, comparable within an allelic series).

For TATTAATA, the binding signal with ALX3 [14] was 8.75 upbm affinity estimate (log intensity, higher = more binding, comparable within an allelic series); with PAX4 [4] it was 11.9 upbm affinity estimate (log intensity, higher = more binding, comparable within an allelic series); in the assay with PAX4 [6] it was 11.1 upbm affinity estimate (log intensity, higher = more binding, comparable within an allelic series); in the assay with ALX3 [15], 9.77 upbm affinity estimate (log intensity, higher = more binding, comparable within an allelic series); in the assay with PAX4 [7], 11.2 upbm affinity estimate (log intensity, higher = more binding, comparable within an allelic series); with ALX3 [16] it was 8.79 upbm affinity estimate (log intensity, higher = more binding, comparable within an allelic series).

For the sequence CCCCCTCG, the binding signal in the assay with ALX4 [1] is 8.09 upbm affinity estimate (log intensity, higher = more binding, comparable within an allelic series); in the assay with ALX4 [3], 7.97 upbm affinity estimate (log intensity, higher = more binding, comparable within an allelic series); with MSX2 [11] it was 9.51 upbm affinity estimate (log intensity, higher = more binding, comparable within an allelic series); with MSX2 [12], 9.66 upbm affinity estimate (log intensity, higher = more binding, comparable within an allelic series); with MSX2 [13], 9.64 upbm affinity estimate (log intensity, higher = more binding, comparable within an allelic series).

ATCGATTA: the binding signal with PAX4 [6] is 11 upbm affinity estimate (log intensity, higher = more binding, comparable within an allelic series).

Consider GGAGCTCC, for which the binding signal was 7.72 upbm affinity estimate (log intensity, higher = more binding, comparable within an allelic series) with ALX4 [1]; 7.79 upbm affinity estimate (log intensity, higher = more binding, comparable within an allelic series) with ALX4 [3]; 9.52 upbm affinity estimate (log intensity, higher = more binding, comparable within an allelic series) in the assay with MSX2 [11]; 7.68 upbm affinity estimate (log intensity, higher = more binding, comparable within an allelic series) in the assay with ALX3 [14]; 9.28 upbm affinity estimate (log intensity, higher = more binding, comparable within an allelic series) with MSX2 [12]; 7.41 upbm affinity estimate (log intensity, higher = more binding, comparable within an allelic series) in the assay with ALX3 [17]. For the same sequence, the binding signal with ALX3 [18] is 7.7 upbm affinity estimate (log intensity, higher = more binding, comparable within an allelic series); with ALX3 [15], 7.63 upbm affinity estimate (log intensity, higher = more binding, comparable within an allelic series); with MSX2 [13], 9.3 upbm affinity estimate (log intensity, higher = more binding, comparable within an allelic series); with ALX3 [16], 7.63 upbm affinity estimate (log intensity, higher = more binding, comparable within an allelic series).

As to ATTATTAA, the binding signal in the assay with ALX3 [14] was 8.56 upbm affinity estimate (log intensity, higher = more binding, comparable within an allelic series); with PRRX1, 13.2 upbm affinity estimate (log intensity, higher = more binding, comparable within an allelic series).

On to AGTCATTA, for which the binding signal with PRRX1 is 12.7 upbm affinity estimate (log intensity, higher = more binding, comparable within an allelic series).

For the sequence GCGCAGCC, in the assay with ALX1, the binding signal is 6.45 upbm affinity estimate (log intensity, higher = more binding, comparable within an allelic series).

In the case of CCTCATTA, the binding signal with PRRX1 is 13.2 upbm affinity estimate (log intensity, higher = more binding, comparable within an allelic series).

Consider GACCAGGC, for which the binding signal with PAX4 [2] is 9.45 upbm affinity estimate (log intensity, higher = more binding, comparable within an allelic series); with PAX4 [4], 9.45 upbm affinity estimate (log intensity, higher = more binding, comparable within an allelic series); in the assay with PAX4 [5], 9.26 upbm affinity estimate (log intensity, higher = more binding, comparable within an allelic series); in the assay with PAX4 [6], 9.29 upbm affinity estimate (log intensity, higher = more binding, comparable within an allelic series); with PAX4 [7] it was 9.37 upbm affinity estimate (log intensity, higher = more binding, comparable within an allelic series).

For ACATTAAT, the binding signal with PAX4 [5] is 10.5 upbm affinity estimate (log intensity, higher = more binding, comparable within an allelic series).

With GGTCATTA, the binding signal is 11.6 upbm affinity estimate (log intensity, higher = more binding, comparable within an allelic series) with MSX2 [11]; 12.7 upbm affinity estimate (log intensity, higher = more binding, comparable within an allelic series) with MSX2 [12]; 12.5 upbm affinity estimate (log intensity, higher = more binding, comparable within an allelic series) in the assay with MSX2 [13].

In the case of CCGGACCA, the binding signal in the assay with MSX2 [11] is 9.46 upbm affinity estimate (log intensity, higher = more binding, comparable within an allelic series); with MSX2 [12], 9.39 upbm affinity estimate (log intensity, higher = more binding, comparable within an allelic series); in the assay with MSX2 [13], 9.4 upbm affinity estimate (log intensity, higher = more binding, comparable within an allelic series).

Consider CGAGGCAC, for which the binding signal in the assay with MSX2 [11] was 9.52 upbm affinity estimate (log intensity, higher = more binding, comparable within an allelic series); with MSX2 [12], 9.5 upbm affinity estimate (log intensity, higher = more binding, comparable within an allelic series); with MSX2 [13], 9.56 upbm affinity estimate (log intensity, higher = more binding, comparable within an allelic series).
